Pf Dd2 growth = blocks in vitro growth of P. falciparum Dd2; Potency, µM (titrated, usually from 28.9 µM), hits mostly inhibitors; hit rate 4.3% among 120,000; P. falciparum Dd2 growth, SYBR Green, 72 h; active = well fitted inhibition curve with a large enough effect; note: nearly all actives have a fitted effect of over 65% in size
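Infected erythrocytes (Dd2, 0.3% parasitemia, 2.5% hematocrit final) are added to compound in RPMI-1640/Albumax II medium, grown 72 h at 37C in low oxygen, then lysed with saponin/Triton-X containing SYBR Green and read by fluorescence.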
Large screens that a line does not name were inactive; ! = a repeat was not active. This is one part of a sample in which hits are shown more often than they occur.

Cc1ccc(S(=O)(=O)c2cn(Cc3cccc(C)c3)c3cc4c(cc3c2=O)OCO4)cc1	none
CC(C)c1noc([C@@H]2C[C@H](NS(=O)(=O)c3ccc(F)cc3)CN2C)n1	none
O=C(c1ccc(CC2CCN(C(=O)c3ccccn3)CC2)cc1)N1CCOCC1	none
Cc1ccc(-c2c3c(=O)n(C)c(=O)n(C)c3cn2-c2cc(C)ccc2O)cc1	Pf Dd2 growth 5.6µM
COc1ccc(N2CCN(C(=O)c3noc4c3CCCCC4)CC2)cc1	none
CC(C)N1CC2CCC(C1)N2CC1CCCC1	none
CCC(CC)NC(=O)[C@@H]1COCC(=O)N1Cc1ccc(OC)cc1OC	none
CC(=O)N[C@@H]1CNC[C@H]1CO	none
Cc1cccc(CN2CCOc3c(O)cc(-c4ccccc4C)cc3C2)n1	Pf Dd2 growth 8.9µM
Cc1ccccc1CN1CCc2nc(N3CCN(c4ncccn4)CC3)ncc2C1	Pf Dd2 growth 8.9µM
COc1cccc(-c2cc3c(ccn3CC3CCN(C)CC3)c(N3CCOCC3)n2)c1	Pf Dd2 growth 6.31µM
O=C(N[C@H]1CCC[C@H]1O)C1(Oc2ccc(Cl)cc2)CCNCC1	none
Cn1nccc1C(=O)N[C@@H]1CN(c2ncccn2)C[C@H]1CO	Pf Dd2 growth 2.51µM
O=C(c1nccs1)c1cccnc1N1CCNCC(O)C1 (centres undefined)	none
O=C(NC1CCCCCC1)C1CC(=O)N(c2n[nH]c3cccc(F)c23)C1 (centres undefined)	none
COc1cccc(Nc2ccc3c(n2)C(C)(C(=O)NCc2ccco2)CN(C)C3)c1 (centres undefined)	none
CC(=O)NC[C@@H]1C=C(C)[C@H](CC(=O)O)C[C@H]1C(C)C	none
O=C(Nc1nc2ccc(F)cc2s1)c1nc(S(=O)(=O)Cc2ccccc2F)ncc1Cl	none
COc1ccc(Cl)cc1NC(=O)CCC1CCCN(S(=O)(=O)C2CC2)C1 (centres undefined)	none
CCN1CCN(CCNC(=O)CCC[C@H]2NC[C@@H]3C[C@H]2CN(Cc2ccccc2)C3)CC1	none
O=C(N1CCN(S(=O)(=O)c2ccc3c(c2)CCC3)CC1)N1CC2CC(C1)[C@H]1CCCC(=O)N1C2 (some centres undefined)	none
COc1ccc(C(=O)N2C[C@@H](Oc3cccnc3)C[C@H]2C(=O)N2CCCC2)cn1	none
CCOc1ccccc1CN1CCc2nc(N3CCN(c4ccccc4F)CC3)ncc2C1	Pf Dd2 growth 8.9µM
Cn1cc(C(=O)N2CC(Oc3ccc(-c4nc(-c5ccccc5)no4)cc3)C2)cn1	none
COc1cccc(NC(=O)CC2Oc3ccccc3NC2=O)c1 (centres undefined)	none
O=C(CCC1CCN(C(=O)c2ccccc2F)CC1)NCC1CCCCC1	none
Cc1ccc(-c2[nH]ncc2CN2CCN(c3ccc(Cl)cn3)CC2)cc1C	none
O=C(c1ccccc1)N1CCC(c2nc(C3CCOCC3)no2)CC1	none
CCn1c(C(=O)N2CCC(C(=O)NCCc3ccccc3)CC2)cc2sccc21	none
FC1CCN(Cc2cn(Cc3ccccc3)nc2-c2cc3ccccc3o2)CC1	Pf Dd2 growth 7.9µM
Cc1cnn(CCC(=O)N[C@@H]2COCC[C@H]2OCc2ccccn2)c1	none
CCc1noc(-c2cn(C3CCN(C(=O)c4ccc(Cl)s4)CC3)nn2)n1	none
COC(=O)C(NC(=O)N1CCc2nc3cc(-c4ccccc4)[nH]n3c(=O)c2C1)C(C)C (centres undefined)	none
Cc1ccc(CNC[C@H]2O[C@H](Cc3cc(-c4ccc(F)cc4)on3)CC[C@@H]2O)cc1	none
COCCN1CCNc2nc(COc3ccc(Oc4ccccc4)cc3)n(Cc3ccccc3)c2C1=O	none
O=C1N(CCc2ccccc2)c2ccccc2C12CCN([S+](=O)([O-])c1cccs1)C2 (centres undefined)	Pf Dd2 growth 7.9µM!
CC(=O)N1CCC(C(=O)NCc2cccnc2N(C)Cc2ccccc2)CC1	none
COC(=O)c1ccccc1NC(=O)C1CCCN(c2ncnc3onc(C)c23)C1 (centres undefined)	none
O=C(Nc1ccc2c(c1)C(=O)N1CCC[C@H]1C(=O)N2)c1cc(-c2cccnc2)n[nH]1	none
COCC(=O)N1CCNC[C@H]1C(=O)N[C@@H](Cc1ccc(OC)cc1)C(=O)OC	none
CCN1C(=O)CCc2cc(NC(=O)c3ccc(OC)cc3C)ccc21	none
O=C(Nc1ccc(S(=O)(=O)N(Cc2ccccc2)c2ccccc2)cc1)c1ccc(F)cc1	none
CCN1CCN(C(=O)c2ccc3nccn3c2)CC1	none
CN1CCN(c2ncc3c(n2)CCN(Cc2ccc(Br)s2)C3)CC1	none
OC[C@]12CCCN[C@@H]1CCN(Cc1cccc(-c3ccccn3)c1)C2	none
O=C(Nc1ccc(Oc2ccccc2)cc1)N[C@H]1CO[C@H]2[C@@H]1OC[C@H]2OC(=O)Nc1cccc2ccccc12	none
C=CCNC(=O)c1coc(COc2ccc3ccc(OC)cc3c2)n1	none
CCc1cc(N2CCC(Cc3nncn3C)CC2)nc(N2CCOCC2)n1	none
COc1ccc(CN2CCn3c(nnc3-c3cccnc3)C2)cc1	none
COCc1nc2nc(-c3ccccc3)c(-c3ccccc3O)cc2n1C	Pf Dd2 growth 4.5µM
Cc1nc(C)c(C(=O)N2CCC3(CC2)CC(N2CCCCC2)CCO3)s1 (centres undefined)	none
COc1ccc(C(=O)Nc2ccc3c(N4CCOCC4)ncnc3c2)c(C)c1	none
COCCNC(=O)C1c2ccccc2C(=O)N(CC(C)C)C12CCCCC2 (centres undefined)	none
CN(CC(=O)N1CCC(CCOc2ccc(F)cc2)C1)S(=O)(=O)c1cccs1 (centres undefined)	none
Cc1nccn1CCNC(=O)CCC[C@H]1NC[C@@H]2C[C@H]1CN(Cc1ccccc1)C2	Pf Dd2 growth 3.5µM
COC(=O)c1ccc(OCC2c3cc(OC)c(OC)cc3CCN2C(=O)c2ccccc2C)cc1 (centres undefined)	Pf Dd2 growth 11µM
COc1ccccc1CN(Cc1ccccc1OC)C[C@@H]1C=C(C)[C@H](Cc2nc3c(C)cccc3[nH]2)C[C@H]1C(C)C	none
COCCc1nncn1C1CCN(S(=O)(=O)c2ccc(C(F)(F)F)cc2)CC1	none
COc1ccc(-c2cc3c(c(OC)c2)OCCNC3)nn1	none
Cc1ccc(CN2CCc3nc(N4CCN(c5ccccc5F)CC4)ncc3C2)cc1C	none
N#Cc1ccnc(-c2nnc3ccc(NC4CC4)nn23)c1	none
CC(C)(C)OC(=O)N1CCC(c2c(C(=O)NC3CCN(Cc4ccccc4)CC3)cnn2-c2ccc(F)cc2F)CC1	Pf Dd2 growth 11µM
Cc1ccc(-n2nc(CC(N)=O)nc2CCn2ccc(=O)[nH]c2=O)c(C)c1	none
CCn1nccc1C(=O)NCCn1ccn2nc(-c3ccc(C)c(C)c3)cc2c1=O	Pf Dd2 growth 7.9µM
CCOC(=O)c1[nH]c(C)c(CCC(=O)NCc2ccc(OC)cc2)c1C	none
CN1Cc2cccn2CC1CNC(=O)c1cnn(C)c1 (centres undefined)	none
O=C(c1ccc2c(c1)OCO2)N1CCCN(c2cc(-c3ccc(Br)cc3)[nH]n2)CC1	none
Cc1ccc(C(=O)N2CCCC(n3cc(-c4nc(C(C)C)no4)nn3)C2)cc1 (centres undefined)	none
O=C1CC(c2ccccc2)N(C(=O)C2CC2)CCCN(C(=O)c2cc3ccccc3[nH]2)CCN1 (centres undefined)	Pf Dd2 growth 11µM
CC(=O)c1ccccc1OCC(O)Cn1c(CO)nc2ccccc21 (centres undefined)	none
C=CCN(C)C(=O)C[C@@H]1c2nc(NC(=O)c3ccc(OC)cc3)sc2C[C@@H]2[C@](C)(CO)[C@H](O)CC[C@]21C	none
CC(=O)N1CCN(C(=O)C[C@@H]2c3nc(-c4ccsc4)sc3C[C@@H]3[C@](C)(CO)[C@H](O)CC[C@]32C)CC1	none

From PubChem
